Test results taken from PubChem BioAssay (NCATS).
Records with an inconclusive call do not appear. Unmarked numbers belong to inactive results. The source made the active and inactive calls. The call rests on the fitted dose curve; tested in HEK293 reporter line.

assay: qHTS for Inhibitors of the Functional Ribonucleoprotein Complex (vRNP) of Lassa (LASV) Arenavirus: LASV Primary Screen - GLuc reporter signal (AID 1347082); settings: LASV minigenome vRNP, Gaussia luciferase reporter; series mostly up to 57.5 µM; activity change, negative = inhibition: at the top concentration; further: nearly all actives have a fitted effect of over 60% in size
On the % scale 0 is the no-effect control and ±100 the full control effect.

Structure (SMILES)	activity change, negative = inhibition [%]	Potency
CCCCCCCCCCCC(=O)[O][Sn]([CH2]CCC)([CH2]CCC)[O]C(=O)CCCCCCCCCCC	4.35	–
CCCCCCOc1ccccc1C(N)=O	-9.66	–
Nc1ccc(C(=O)O)c(O)c1	-9.6	–
Cc1ncc(CO)c(CN)c1O	0.186	–
C=CCc1ccc(O)c(OC)c1	2.26	–
CCC(Cc1c(I)cc(I)c(N)c1I)C(=O)O (centres undefined)	-6.71	–
CN(c1nccc(=O)[nH]1)C1CCN(c2nc3ccccc3n2Cc2ccc(F)cc2)CC1	-16	–
c1ccc2c(CC3=NCCN3)cccc2c1	3.97	–
CCN1CCC[C@H]1CNC(=O)c1cc(S(N)(=O)=O)ccc1OC	–	inactive
CCN(CC)CC#CCOC(=O)C(O)(c1ccccc1)C1CCCCC1 (centres undefined)	-1.03	–
O=c1[nH]c(=O)n([C@H]2CCCO2)cc1F	-1.98	–
Cc1c(C(=O)NCCO)[n+](=O)c2ccccc2n1[O-]	-1.9	–
CC(C)(C)NCC(O)COc1ccc(NC(=O)NC2CCCCC2)cc1 (centres undefined)	0.777	–
NS(=O)(=O)c1cc(Cl)c(Cl)c(S(N)(=O)=O)c1	3.83	–
O=C(OCc1ccccc1)c1ccccc1	-1.22	–
C/C=C1\[C@H]2C=C(C)C[C@]1(N)c1ccc(=O)[nH]c1C2	2.11	–
COc1ccc(-c2cc(=O)c3c(O)cc(O[C@@H]4O[C@H](CO[C@@H]5O[C@@H](C)[C@H](O)[C@@H](O)[C@H]5O)[C@@H](O)[C@H](O)[C@H]4O)cc3o2)cc1O	3.99	–
CCCCCN(CCCOC)C(=O)C(CCC(=O)O)NC(=O)c1ccc(Cl)c(Cl)c1 (centres undefined)	1.49	–
C[C@H]1C[C@@H]2[C@H]([C@@H](O)C[C@@]3(C)[C@H]2CC[C@]3(O)C(=O)CO)[C@@]2(C)C=CC(=O)C=C12	33.7	–
